This is an account of results in PubChem BioAssay (Tox21).

Results filed as inconclusive are left out. A call without a number means that no potency is given here. Calls of active or inactive are those of the source. The call rests on the fitted dose curve; in most records, active means well fitted activation curve with a large enough effect in the repeat runs; inconclusive means weak or mixed curves; inactive means flat fitted curve, though single readings scatter.
Potency means the concentration at half of the fitted maximal effect.

The nature of the test: A CellTox Green Cytotoxicity Assay to monitor cytotoxicity in HEK293 cells - 16 hour (AID 1224888). Further: nearly all actives have a fitted effect of over 35% in size. The following applies: CellTox Green fluorescence; series mostly up to 76.8 µM. The text has this:
National Center for Advancing Translational Sciences [NCATS]
NIH Chemical Genomics Center [NCGC]
U.S. Environmental Protection Agency [EPA]
National Institutes of Environmental Health Sciences [NIEHS]
National Toxicology Program [NTP]
Cell-based models are critical for drug discovery. Determining the natural cytotoxic effects resulting from test compounds is an essential research activity. A CellTox Green Cytotoxicity Assay to monitor cytotoxicity in real time of continues cell culture during 40 hours of the compound treatment was used to screen Tox21 10K library compounds in Hek293 cells. CellTox Green Cytotoxicity Assay is a nonlytic, homogeneous, biofluorescent method to measure cytotoxicity in cell culture after experimental manipulation. The assay system uses a proprietary asymmetric cyanine dye that is excluded from viable cells but preferentially stains the dead cell's DNA. […] Viable cells produce no appreciable increases in fluorescence. Therefore, the fluorescence signal produced by the binding interaction with dead cell DNA is proportional to cytotoxicity.
The mixture of Hek293 cell suspension and reagents were dispensed at 600cells/6 ul/well in 1536-well tissue culture treated black solid bottom plates using a Multidrop dispenser. After the assay plates were incubated at a 37 C/5% CO2 incubator for 5 hours, 23 nL of compounds dissolved in DMSO, positive and negative controls was transferred to the assay plate by a pintool work station. The plates were incubated at 37 C for 40 hours. The fluorescence intensity were measured at 0h, 8h, 16h, 24h, 32h and 40h time points using ViewLux plate reader during compound treatment.
In the case of `O=C(Nc1ccc(Cl)c(Cl)c1)c1cc(Cl)cc(Cl)c1O`, the Potency entry is “inactive”.

As to `CN1[C@@H]2CC[C@H]1CC(OC(=O)C(CO)c1ccccc1)C2` (stereo not given in full), the Potency entry is “inactive”.

Consider `CN(C)CCCN1c2ccccc2CCc2ccccc21`, for which the Potency result was “inactive”.

In the case of `C[C@@H]1CC[C@H]2C(C)(C)[C@H]3C[C@@]12CC[C@@]3(C)O`, the Potency was 43.6 µM (active).

Regarding `O=C1OC(=O)c2cccc3cccc1c23`, the Potency entry was “inactive”.

In the case of `C=CC(=C)CC/C=C(\C)CCC=C(C)C`, the activity change is 2.36% [at 15.8 µM, stronger effect = higher value] (inactive).

On to `CC(C)OC(=O)c1cc(C(=O)OC(C)C)cc([N+](=O)[O-])c1`, for which the Potency result is “inactive”.

With `Clc1nc2ccccc2s1`, the Potency result is “inactive”.

In the case of `CCOC(=O)[C@@](C)(N)Cc1ccc(O)c(O)c1`, the Potency result was “inactive”.

Turning to `CC(C)(C)c1cc(CCC(=O)NCCCCCCNC(=O)CCc2cc(C(C)(C)C)c(O)c(C(C)(C)C)c2)cc(C(C)(C)C)c1O`, the Potency result is “inactive”.

`CCCCCCC(C)Nc1ccc(Nc2ccccc2)cc1` (stereo not given): the Potency result was “inactive”.

On to `O=C1c2c(O)ccc(O)c2C(=O)c2c(NCCNCCO)ccc(NCCNCCO)c21`, for which the Potency entry is “inactive”.

Turning to `O=C(c1ccccc1)c1cc(Cl)ccc1O`, the Potency result is “inactive”.

In the case of `NCCCC(O)(P(=O)(O)O)P(=O)(O)O`, the Potency entry is “inactive”.

For the compound `COc1cccc(CCc2ccccc2OCC(CN(C)C)OC(=O)CCC(=O)O)c1` (stereo not given), the Potency result is “inactive”.

As to `CCOC(/C=C(\C)CCC=C(C)C)OCC`, the Potency entry was “inactive”.

Regarding `CC(C)=C1CC[C@@H](C)CC1=O`, the Potency result was “inactive”.

`COc1cc(C=C2CCC/C(=C\c3ccc(O)c(OC)c3)C2=O)ccc1O`: the Potency entry was “inactive”.

As for `CCCCCCCC/C=C\CCCCCCCC(=O)NCc1ccc(O)c(OC)c1`, the Potency entry is “inactive”.

For `OCCCS`, the Potency entry was “inactive”.

Consider `OCCN1CN(CCO)CN(CCO)C1`, for which the Potency result was “inactive”.

Consider `COc1cccc(O)c1`, for which the Potency entry is “inactive”.

In the case of `CC(C)(c1cc(Br)c(O)c(Br)c1)c1cc(Br)c(O)c(Br)c1`, the Potency entry was “inactive”.

With `CCCCCCCC/C=C/CCCOC(C)=O`, the Potency entry is “inactive”.

Take `O=CC1CC1`: the Potency entry is “inactive”.

Regarding `COC(=O)C1=C(C)NC(C)=C(C(=O)OCCCN2CCC(c3ccccc3)(c3ccccc3)CC2)C1c1cccc([N+](=O)[O-])c1` (stereo not given), the Potency result was “inactive”.

Take `O=C[C@H](O)[C@H](O)[C@H](O)CO`: the Potency result was “inactive”.

Consider `C#CC(O)CCC` (stereo not given), for which the Potency entry is “inactive”.

In the case of `C[C@H]1O[C@@H](O[C@H]2[C@@H](O)C[C@H](O[C@H]3[C@@H](O)C[C@H](O[C@H]4CC[C@@]5(C)[C@H](CC[C@@H]6[C@@H]5C[C@@H](O)[C@]5(C)[C@@H](C7=CC(=O)OC7)CC[C@]65O)C4)O[C@@H]3C)O[C@@H]2C)C[C@H](O)[C@@H]1O`, the Potency entry was “inactive”.

With `c1cc(OCC2CO2)cc(OCC2CO2)c1` (stereo not given), the Potency entry was “inactive”.

Regarding `CCCCCCCCCCCCCCCC`, the Potency entry is “inactive”.

Turning to `CCc1ccc(O)c(C(C)(C)C)c1`, the Potency entry was “inactive”.

Turning to `CCCCCCCCC(C)=O`, the Potency entry was “inactive”.

On to `COc1ccc(-n2nc(CCC(=O)N(C)O)cc2-c2ccc(Cl)cc2)cc1`, for which the Potency entry was “inactive”.

Consider `C[n+]1c2cc(N)ccc2cc2ccc(N)cc21` (tested in a mixture with another compound), for which the Potency was 23.9 µM (active).

Consider `C=CC/C=C/C/C=C/C/C=C/C`, for which the Potency result was “inactive”.

Take `NCCCCCCNCCCCCCN`: the Potency entry was “inactive”.

Consider `CCCCCCS`, for which the Potency result is “inactive”.

Regarding `CC1=C(/C=C/C(C)=C/C=C/C(C)=C/C(=O)Nc2ccc(O)cc2)C(C)(C)CCC1`, the Potency result was “inactive”.

With `CCCCCCCCCCCCCOP(=O)(O)O`, the Potency entry is “inactive”.
